Measurements: PubChem BioAssay
For some assays here: Measured potencies and affinities stand elsewhere. Calls of active or inactive are those of the source.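 Rule for the calls, unless noted: active = compound raising the membrane signal above positive-control mean plus 3 SD in both repeats, and a primary screen hit; inactive = the rest.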

Tests used:
[1] = test system: TRPC4 beta (transient receptor potential cation channel C4), mouse; assay: activators of mouse TRPC4 channel, confirmation, cell-based, Fluo4 calcium, HEK293 TRPC4beta/mu-opioid, duplicates, 10 µM (AID 2426;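 active = fluorescence ratio normalized to control raised more than 50% in primary screen plus both repeat runs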;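 note: percent rise of integrated ratio over buffer wells lacking compound which define 0%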); conditions: Fluo4 calcium fluorescence, at 10 µM; stronger effect = higher value
[2] = test system: transient receptor potential cation channel C4 beta (TRPC4), mouse; assay: activators of mouse TRPC4 channel, confirmation, cell-based, second round, Fluo4, HEK293 TRPC4beta/mu-opioid, 1 µM (AID 2461;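 active = primary screen active and over 50% activation in each of two duplicate runs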;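 for activation: 0% = wells without test compound as baseline of integrated fluorescence ratio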); conditions: Fluo4 calcium fluorescence, at 1 µM; stronger effect = higher value
[3] = test system: TRPC4 (transient receptor potential cation channel C4 beta), mouse; assay: positive allosteric modulators of mouse TRPC4, confirmation, cell-based, second round, Fluo-4, HEK293 TRPC4beta/mu-opioid, 1 µM (AID 2554;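 active = primary screen hit whose fluorescence ratio, in both repeats, exceeds the weak agonist control mean by 3 SD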); conditions: DAMGO EC20, Fluo-4 calcium flux, at 1 µM; stronger effect = higher value
[4] = test system: TRPC4 beta (transient receptor potential cation channel C4), mouse; assay: positive allosteric modulators of mouse TRPC4, confirmation, cell-based, Fluo-4, HEK293 TRPC4beta/mu-opioid (AID 2555;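 active = primary screen hit whose calcium fluorescence ratio, in both repeats, exceeds the weak agonist control mean by 3 SD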); conditions: DAMGO EC20, Fluo-4 calcium flux, at 10 µM; stronger effect = higher value
[5] = target: Short transient receptor potential channel 4 (Mus musculus) (UniProt Q9QUQ5); assay: inhibitors of mouse TRPC4 channel, confirmation, cell-based, Fluo4, HEK293 TRPC4beta/mu-opioid (AID 2636;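 active = calcium signal cut by more than 3 SD below the full-agonist control yet still positive, in both repeats and the earlier primary screen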); conditions: DAMGO, Fluo4 calcium flux, at 10 µM; stronger effect = higher value
[6] = target: Short transient receptor potential channel 4 (Mus musculus) (UniProt Q9QUQ5); assay: inhibitors of mouse TRPC4 channel, confirmation, cell-based, second round, Fluo4, HEK293 TRPC4beta/mu-opioid, 1 µM (AID 2637;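 active = calcium signal ratio cut to more than 3 SD under the fully stimulated control mean yet still positive, in both repeats and the primary screen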); conditions: Fluo4 calcium flux, DAMGO, at 1 µM; stronger effect = higher value
[7] = target: Short transient receptor potential channel 4 (Mus musculus) (UniProt Q9QUQ5); assay: TRPC4 positive allosteric modulators, dose response, cell-based, HEK293 TRPC4/mu-opioid, Fluo-4 calcium, EC20 DAMGO (AID 434941;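 active = earlier screen potentiator hit that boosts the TRPC4 ion channel at some dose, with a dose response; inactive = no potentiation, no dose response, or not a prior hit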;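 note: calcium entry triggered by an EC20 dose of DAMGO at the co-expressed mu-opioid receptor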)
[8] = target: Short transient receptor potential channel 4 (Mus musculus) (UniProt Q9QUQ5); assay: mouse TRPC4 channel inhibitors, dose response, cell-based, HEK293 TRPC4/mu-opioid, Fluo-4 calcium (AID 434942;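 active = primary screen inhibitor hit that blocks the TRPC4 channel at some tested dose, yielding a dose curve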)
[9] = target: Short transient receptor potential channel 6 (Mus musculus) (UniProt Q61143); assay: inhibition of mouse TRPC6 channel, confirmation, selectivity assay for TRPC4 inhibitor project, cell-based, HEK293, membrane potential dye, duplicate (AID 434948;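 active = active in primary screen and both duplicates, each dropping signal beyond three positive-control SD with fluorescence still positive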); conditions: HEK293 TRPC6, membrane potential dye fluorescence, at 10 µM, stimulated with maximal-effect acetylcholine; stronger effect = higher value
[10] = target: Short transient receptor potential channel 6 (Mus musculus) (UniProt Q61143); assay: activation of mouse TRPC6 channel, confirmation, selectivity assay for TRPC4 activator project, cell-based, HEK293, membrane potential dye, duplicate (AID 434950;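 active = membrane potential signal rise above negative control mean plus 3 SD in both duplicates, also active in the earlier TRPC4 screen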;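 for activation: 0% = buffer only wells and 100% = acetylcholine maximal-effect wells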); conditions: HEK293 TRPC6, membrane potential fluorescence, at 10 µM; stronger effect = higher value
[11] = target: Short transient receptor potential channel 6 (Mus musculus) (UniProt Q61143); assay: TRPC6 potentiation by TRPC4 potentiator hits, confirmation, selectivity assay for TRPC4 potentiator project, HEK293 cells, membrane potential dye, duplicate (AID 434952); conditions: HEK293 TRPC6, membrane potential dye fluorescence, at 10 µM, maximal acetylcholine added after compound; stronger effect = higher value
[12] = target: Short transient receptor potential channel 4 (Mus musculus) (UniProt Q9QUQ5); assay: calcium flux activators in TRPC4/5HT1a cells, counter-screen for TRPC4 activator project, cell-based, second counter screen, HEK293 TRPC4/5HT1a, Fluo-4 (AID 434977;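 active = calcium signal rise above buffer-control mean plus 5 SD in both duplicates, and also a hit in the primary screen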;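 for activation: plate controls were assay buffer for no effect and maximal serotonin response for full effect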); conditions: Fluo-4 calcium flux, at 10 µM; stronger effect = higher value
[13] = calcium flux inhibitors in TRPC4/5HT1a cells, confirmation, counter-screen for TRPC4 inhibitor project, cell-based, second counter screen, HEK293 TRPC4/5HT1a, Fluo-4 (AID 434978;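 active = primary screen active whose calcium signal fell more than 3 SD beyond the full-serotonin control mean in both duplicate plates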;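 note: serotonin given first at submaximal then at maximal dose after compound preincubation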); conditions: Fluo-4 calcium flux, at 10 µM, serotonin added to trigger calcium flux; stronger effect = higher value
[14] = test system: TRPC4 (mouse), co-expressed with 5HT1a in HEK293; assay: calcium flux potentiators in TRPC4/5HT1a cells, confirmation, counter-screen for TRPC4 potentiator project, cell-based, second counter screen, HEK293 TRPC4/5HT1a, Fluo-4 (AID 434979;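 active = signal rise over 3 SD above mean of control wells given weak agonist, in both repeats and first screen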); conditions: Fluo-4 calcium flux, at 10 µM, serotonin added at its EC20 dose; stronger effect = higher value
[15] = calcium flux activation in mu-opioid HEK293 cells, confirmation, counter-screen for TRPC4 activator project, cell-based, HEK293 mu-opioid receptor line (AID 449723;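 active = hit in primary screen, with calcium signal over 5 SD above buffer well mean in both duplicates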;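 note: counter screen cells carry the mu-opioid receptor alone and lack TRPC4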); conditions: Fluo-4 calcium fluorescence, at 10 µM; stronger effect = higher value
[16] = calcium flux enhancement in mu-opioid HEK293 cells, confirmation, counter-screen for TRPC4 allosteric potentiator project, cell-based, HEK293 mu-opioid receptor line (AID 449724;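 active = calcium signal rise more than 3 SD above the low-dose agonist control mean, in both duplicate plates and the primary screen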); conditions: Fluo-4 calcium flux, at 10 µM, compound added before EC20 DAMGO stimulus; stronger effect = higher value

Short transient receptor potential channel 4 (Mus musculus), sequence (Q9QUQ5 whole entry, looked up): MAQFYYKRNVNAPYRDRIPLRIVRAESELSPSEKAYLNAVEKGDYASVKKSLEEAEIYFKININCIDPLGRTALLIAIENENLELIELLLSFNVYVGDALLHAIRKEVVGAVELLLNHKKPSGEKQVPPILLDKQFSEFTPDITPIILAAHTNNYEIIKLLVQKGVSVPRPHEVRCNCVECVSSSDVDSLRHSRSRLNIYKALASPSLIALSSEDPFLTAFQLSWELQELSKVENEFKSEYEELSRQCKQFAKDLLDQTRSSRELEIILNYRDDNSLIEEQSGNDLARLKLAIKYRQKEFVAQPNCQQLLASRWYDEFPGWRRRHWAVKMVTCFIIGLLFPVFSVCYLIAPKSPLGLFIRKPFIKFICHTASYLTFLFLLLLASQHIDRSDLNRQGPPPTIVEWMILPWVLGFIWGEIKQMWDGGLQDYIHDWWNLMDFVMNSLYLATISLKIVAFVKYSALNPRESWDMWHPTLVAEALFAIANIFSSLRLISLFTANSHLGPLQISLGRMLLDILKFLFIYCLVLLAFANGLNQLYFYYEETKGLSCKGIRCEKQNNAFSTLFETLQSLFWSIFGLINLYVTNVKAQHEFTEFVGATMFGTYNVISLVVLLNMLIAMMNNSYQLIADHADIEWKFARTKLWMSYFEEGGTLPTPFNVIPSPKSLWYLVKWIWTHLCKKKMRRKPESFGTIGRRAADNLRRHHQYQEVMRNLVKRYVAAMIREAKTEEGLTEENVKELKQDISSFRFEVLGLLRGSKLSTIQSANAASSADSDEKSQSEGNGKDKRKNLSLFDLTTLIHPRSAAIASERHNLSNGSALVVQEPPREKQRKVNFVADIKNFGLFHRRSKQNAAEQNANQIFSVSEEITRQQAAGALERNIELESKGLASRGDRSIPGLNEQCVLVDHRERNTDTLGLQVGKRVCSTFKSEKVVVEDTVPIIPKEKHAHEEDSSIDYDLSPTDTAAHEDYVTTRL
Short transient receptor potential channel 6 (Mus musculus), sequence (Q61143 whole entry, looked up): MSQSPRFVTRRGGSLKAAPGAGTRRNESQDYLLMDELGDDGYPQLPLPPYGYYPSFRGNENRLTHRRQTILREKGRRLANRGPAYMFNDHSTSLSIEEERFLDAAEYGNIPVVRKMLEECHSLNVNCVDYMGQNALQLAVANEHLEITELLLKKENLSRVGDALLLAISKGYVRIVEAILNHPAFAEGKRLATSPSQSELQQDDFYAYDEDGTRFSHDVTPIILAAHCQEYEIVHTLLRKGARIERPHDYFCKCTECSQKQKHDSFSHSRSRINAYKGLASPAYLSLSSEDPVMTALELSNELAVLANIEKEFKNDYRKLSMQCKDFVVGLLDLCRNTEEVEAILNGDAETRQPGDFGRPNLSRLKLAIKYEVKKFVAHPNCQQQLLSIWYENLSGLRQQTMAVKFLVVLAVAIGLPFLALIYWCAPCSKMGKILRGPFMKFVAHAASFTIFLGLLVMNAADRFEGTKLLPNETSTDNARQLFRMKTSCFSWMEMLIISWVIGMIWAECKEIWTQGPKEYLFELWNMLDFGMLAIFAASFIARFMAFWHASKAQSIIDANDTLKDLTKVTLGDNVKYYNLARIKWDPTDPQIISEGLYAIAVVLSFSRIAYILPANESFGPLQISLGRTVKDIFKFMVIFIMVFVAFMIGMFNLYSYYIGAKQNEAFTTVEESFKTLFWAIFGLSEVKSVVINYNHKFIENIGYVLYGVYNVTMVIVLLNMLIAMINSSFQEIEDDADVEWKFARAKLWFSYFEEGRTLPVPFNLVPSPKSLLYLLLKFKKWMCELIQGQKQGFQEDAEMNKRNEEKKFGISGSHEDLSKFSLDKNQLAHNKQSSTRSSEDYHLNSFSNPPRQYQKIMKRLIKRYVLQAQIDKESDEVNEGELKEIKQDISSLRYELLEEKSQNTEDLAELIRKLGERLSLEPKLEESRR

Row | SMILES | activation [1] | outcome [2] | outcome [3] | outcome [4] | outcome [5] | outcome [6] | outcome [7] | outcome [8] | outcome [9] | outcome [10] | outcome [11] | activation [12] | outcome [13] | outcome [14] | outcome [15] | outcome [16] | activation [2] | activation [10] | outcome [12] | activation [15]
1 | O=C(NCC(c1cccs1)N1CCOCC1)c1ccc(Cl)c([N+](=O)[O-])c1 (stereo not drawn) | 135% (active) | inactive | inactive | inactive | inactive | inactive | inactive | inactive | inactive | inactive | inactive | 21.6% (active) | inactive | inactive | inactive | inactive |  |  |  | 
2 | COc1ccc(-c2nn(-c3ccccc3C)cc2CNC(C)c2cn(C)nc2C)cc1F (stereo not drawn) | 206% (active) |  | inactive | inactive | inactive | inactive | inactive | inactive | inactive |  | inactive |  | inactive | inactive | inactive | inactive | 74% (active) | 31% (active) | inactive | 
3 | CCOC(=O)C1(CCOc2ccccc2)CCN(Cc2cc(OC)ccc2OC)CC1 | 68% (active) | inactive | inactive | inactive | inactive | inactive | inactive | inactive | inactive |  | inactive |  | inactive | inactive | inactive | inactive |  | 118% (active) | inactive | 
4 | COC(=O)c1ccc(N2CCN(C)CC2)c(NC(=O)c2ccc(Br)o2)c1 | 148% (active) | inactive | inactive | inactive | inactive | inactive | inactive | inactive | inactive | inactive | inactive | 13.3% (active) | inactive | inactive | inactive | inactive |  |  |  | 
5 | COc1c2c(cc3c1C(CC(O)Cc1ccccc1)N(C)CC3)OCO2 (stereo not drawn) | 110% (active) | inactive | inactive | inactive | inactive | inactive | inactive | inactive | inactive |  | inactive |  | inactive | inactive | inactive | inactive |  | 43% (active) | inactive | 
6 | OCC1(CCc2ccccc2)CCN(Cc2cccn2-c2cccnc2)CC1 | 56% (active) | inactive | inactive | inactive | inactive | inactive | inactive | inactive | inactive |  | inactive |  | inactive | inactive | inactive | inactive |  | 55% (active) | inactive | 
7 | CCCN(CCC)CCCNC(=O)c1cc2c(-c3ccc(OC)c(OC)c3)nn(C)c2s1 | 97% (active) |  | inactive | inactive | inactive | inactive | inactive | inactive | inactive | inactive | inactive | 38.6% (active) | inactive | inactive | inactive | inactive | 78% (active) |  |  | 
8 | CCn1c(=O)c(C(=O)NNC(=O)c2ccccc2F)c(O)c2ccccc21 | 126% (active) | inactive | inactive | inactive | inactive | inactive | inactive | inactive | inactive | inactive | inactive | 111% (active) | inactive | inactive |  | inactive |  |  |  | 34% (active)
